Consider six sequences from publication PMC11006913.

Holding throughout (assay): PBM; 200 nM protein, PBS
Details in all cases: dsDNA, one strand shown

For test [1], the target named is HESX1 (Homo sapiens, UniProt Q9UBX0 95-180, R165K).
In test [2] the target is HESX1 (Homo sapiens, UniProt Q9UBX0 95-180).
Test [3] has as its target HESX1 (Homo sapiens, UniProt Q9UBX0 95-180, P111T).
Test [4] deals with HESX1 (Homo sapiens, UniProt Q9UBX0 95-180, F115L).
In test [5] the target is HOXB4 (Homo sapiens, UniProt P17483 148-234).
The target of test [6] is T1, VENTX (Homo sapiens, UniProt O95231 78-163, R121Q).
T1 sequence: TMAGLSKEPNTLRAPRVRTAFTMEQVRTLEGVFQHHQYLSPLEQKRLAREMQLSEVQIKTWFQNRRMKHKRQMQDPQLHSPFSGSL

For test [7], the target named is HOXB9 (Homo sapiens, UniProt P17482 171-250, T197M).
Test [8] has as its target HOXA4 (Homo sapiens, UniProt Q00056 201-287, W262R).
In test [9] the target is HOXC9 (Homo sapiens, UniProt P31274 178-260, K195R).
Test [10] has as its target T2, VENTX (Homo sapiens, UniProt O95231 78-163).
T2 sequence: T1 sequence with Q44R

In test [11] the target is HOXA7 (Homo sapiens, UniProt P31268 116-202).
The target of test [12] is HOXC10 (Homo sapiens, UniProt Q9NYD6 254-340).
The target of test [13] is T3, PAX4 (Homo sapiens, UniProt O43316 9-242, R200K).
T3 sequence: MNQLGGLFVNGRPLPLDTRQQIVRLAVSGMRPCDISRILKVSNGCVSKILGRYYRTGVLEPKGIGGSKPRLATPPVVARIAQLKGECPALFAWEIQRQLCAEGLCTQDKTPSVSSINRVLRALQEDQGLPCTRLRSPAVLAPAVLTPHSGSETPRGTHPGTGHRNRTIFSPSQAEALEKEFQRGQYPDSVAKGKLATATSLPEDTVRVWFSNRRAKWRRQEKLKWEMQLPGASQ

In test [14] the target is T4, VENTX (Homo sapiens, UniProt O95231 78-163, Y115F).
T4 sequence: T1 sequence with Y38F, Q44R

The target in test [15] is T5, PAX4 (Homo sapiens, UniProt O43316 9-242).
T5 sequence: T3 sequence with K192R

The target of test [16] is HOXB6 (Homo sapiens, UniProt P17509 132-218, K202E).
Test [17] addresses HOXA2 (Homo sapiens, UniProt O43364 129-215, R185T).
In test [18] the target is HOXA4 (Homo sapiens, UniProt Q00056 201-287, R217L).
For test [19], the target named is HOXB9 (Homo sapiens, UniProt P17482 171-250).
The target in test [20] is HOXB4 (Homo sapiens, UniProt P17483 148-234, V174I).
Test [21] concerns the target HOXC9 (Homo sapiens, UniProt P31274 178-260).
Test [22] has as its target T6, PAX4 (Homo sapiens, UniProt O43316 9-242, R200Q).
T6 sequence: T3 sequence with K192Q

Test [23] has as its target HOXC9 (Homo sapiens, UniProt P31274 178-260, R193K).
Test [24] concerns the target HOXA2 (Homo sapiens, UniProt O43364 129-215, R185K).
Test [25] concerns the target T7, PAX4 (Homo sapiens, UniProt O43316 9-242, F177V).
T7 sequence: T3 sequence with F169V, K192R

Test [26] deals with HOXA4 (Homo sapiens, UniProt Q00056 201-287).
In test [27] the target is HOXC10 (Homo sapiens, UniProt Q9NYD6 254-340, K271E).
The target of test [28] is T8, PAX4 (Homo sapiens, UniProt O43316 9-242, F177Y).
T8 sequence: T3 sequence with F169Y, K192R

Test [29] has as its target VAX1 (Homo sapiens, UniProt Q5SQQ9 86-172).
The target of a further test is HOXD13 (Homo sapiens, UniProt P35453 263-343, T313A).
Test [30] concerns the target HOXB9 (Homo sapiens, UniProt P17482 171-250, R186Q).
For test [31], the target named is HOXC9 (Homo sapiens, UniProt P31274 178-260, R222W).
In test [32] the target is VAX1 (Homo sapiens, UniProt Q5SQQ9 86-172, T142I).
In test [33] the target is T9, PAX4 (Homo sapiens, UniProt O43316 9-242, R227W).
T9 sequence: T3 sequence with K192R, R219W

For test [34], the target named is HOXA2 (Homo sapiens, UniProt O43364 129-215, Y150S).
Test [35] addresses HOXA7 (Homo sapiens, UniProt P31268 116-202, W177C).
Test [36] concerns the target HOXA4 (Homo sapiens, UniProt Q00056 201-287, W262F).
The target in test [37] is HOXA2 (Homo sapiens, UniProt O43364 129-215).
Test [38] has as its target VAX1 (Homo sapiens, UniProt Q5SQQ9 86-172, K157R).
Test [39] addresses HOXB6 (Homo sapiens, UniProt P17509 132-218).

Changes are numbered by the printed parent chain.

Sequence of HESX1 (Homo sapiens, UniProt Q9UBX0 95-180, R165K) (Q9UBX0 95-180 R165K): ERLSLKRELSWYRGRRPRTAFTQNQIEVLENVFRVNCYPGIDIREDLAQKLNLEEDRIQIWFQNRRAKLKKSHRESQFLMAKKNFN
Sequence of HESX1 (Homo sapiens, UniProt Q9UBX0 95-180, P111T) (Q9UBX0 95-180 P111T): as the sequence (Q9UBX0 95-180 R165K) above, with P17T, K71R counted along it
Sequence of HESX1 (Homo sapiens, UniProt Q9UBX0 95-180) (Q9UBX0 95-180): as the sequence (Q9UBX0 95-180 R165K) above, with K71R counted along it
Sequence of VAX1 (Homo sapiens, UniProt Q5SQQ9 86-172) (Q5SQQ9 86-172): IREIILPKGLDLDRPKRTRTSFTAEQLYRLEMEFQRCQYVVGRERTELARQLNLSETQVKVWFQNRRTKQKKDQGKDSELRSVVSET
Sequence of HOXC9 (Homo sapiens, UniProt P31274 178-260, R222W) (P31274 178-260 R222W): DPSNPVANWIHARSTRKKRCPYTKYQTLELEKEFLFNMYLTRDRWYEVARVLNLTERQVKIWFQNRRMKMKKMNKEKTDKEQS
Sequence of HOXA2 (Homo sapiens, UniProt O43364 129-215, R185K) (O43364 129-215 R185K): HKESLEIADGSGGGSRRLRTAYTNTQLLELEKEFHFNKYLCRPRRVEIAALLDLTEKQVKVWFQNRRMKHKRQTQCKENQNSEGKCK
Sequence of HESX1 (Homo sapiens, UniProt Q9UBX0 95-180, F115L) (Q9UBX0 95-180 F115L): as the sequence (Q9UBX0 95-180 R165K) above, with F21L, K71R counted along it
Sequence of HOXB4 (Homo sapiens, UniProt P17483 148-234) (P17483 148-234): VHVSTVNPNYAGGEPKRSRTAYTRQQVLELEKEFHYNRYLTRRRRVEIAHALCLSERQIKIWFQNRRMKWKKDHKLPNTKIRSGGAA
Sequence of HOXB9 (Homo sapiens, UniProt P17482 171-250, T197M) (P17482 171-250 T197M): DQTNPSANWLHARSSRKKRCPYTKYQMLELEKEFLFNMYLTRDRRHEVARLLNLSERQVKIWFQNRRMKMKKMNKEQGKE
Sequence of HOXC10 (Homo sapiens, UniProt Q9NYD6 254-340, K271E) (Q9NYD6 254-340 K271E): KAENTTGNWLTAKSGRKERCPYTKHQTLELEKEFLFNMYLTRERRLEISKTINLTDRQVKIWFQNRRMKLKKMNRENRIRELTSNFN
Sequence of HOXA2 (Homo sapiens, UniProt O43364 129-215) (O43364 129-215): as the sequence (O43364 129-215 R185K) above, with K57R counted along it
Sequence of HOXC9 (Homo sapiens, UniProt P31274 178-260) (P31274 178-260): as the sequence (P31274 178-260 R222W) above, with W45R counted along it
Sequence of HOXC9 (Homo sapiens, UniProt P31274 178-260, K195R) (P31274 178-260 K195R): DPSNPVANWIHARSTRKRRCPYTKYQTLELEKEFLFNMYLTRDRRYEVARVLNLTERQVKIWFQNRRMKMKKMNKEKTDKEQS
Sequence of HOXA7 (Homo sapiens, UniProt P31268 116-202) (P31268 116-202): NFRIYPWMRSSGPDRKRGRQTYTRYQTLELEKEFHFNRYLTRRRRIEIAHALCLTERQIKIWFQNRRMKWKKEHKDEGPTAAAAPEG
Sequence of HOXC9 (Homo sapiens, UniProt P31274 178-260, R193K) (P31274 178-260 R193K): as the sequence (P31274 178-260 R222W) above, with R16K, W45R counted along it
Sequence of VAX1 (Homo sapiens, UniProt Q5SQQ9 86-172, T142I) (Q5SQQ9 86-172 T142I): as the sequence (Q5SQQ9 86-172) above, with T57I counted along it
Sequence of HOXA4 (Homo sapiens, UniProt Q00056 201-287, W262F) (Q00056 201-287 W262F): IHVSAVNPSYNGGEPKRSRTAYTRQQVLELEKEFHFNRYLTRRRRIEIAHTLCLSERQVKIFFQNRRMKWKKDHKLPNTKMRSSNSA
Sequence of HOXA4 (Homo sapiens, UniProt Q00056 201-287, R217L) (Q00056 201-287 R217L): as the sequence (Q00056 201-287 W262F) above, with R17L, F62W counted along it
Sequence of HOXA7 (Homo sapiens, UniProt P31268 116-202, W177C) (P31268 116-202 W177C): as the sequence (P31268 116-202) above, with W62C counted along it
Sequence of HOXD13 (P35453 263-343 T313A): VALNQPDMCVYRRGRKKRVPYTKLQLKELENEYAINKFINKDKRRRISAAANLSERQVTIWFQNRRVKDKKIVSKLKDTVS
Sequence of HOXA2 (Homo sapiens, UniProt O43364 129-215, R185T) (O43364 129-215 R185T): as the sequence (O43364 129-215 R185K) above, with K57T counted along it
Sequence of HOXB9 (Homo sapiens, UniProt P17482 171-250) (P17482 171-250): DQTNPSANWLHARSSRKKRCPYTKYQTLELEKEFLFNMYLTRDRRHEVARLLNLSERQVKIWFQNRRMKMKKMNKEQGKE
Sequence of HOXB6 (Homo sapiens, UniProt P17509 132-218, K202E) (P17509 132-218 K202E): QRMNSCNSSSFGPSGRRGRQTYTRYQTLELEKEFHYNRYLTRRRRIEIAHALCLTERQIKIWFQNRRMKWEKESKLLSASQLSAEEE
Sequence of HOXA2 (Homo sapiens, UniProt O43364 129-215, Y150S) (O43364 129-215 Y150S): as the sequence (O43364 129-215 R185K) above, with Y22S, K57R counted along it
Sequence of HOXB6 (Homo sapiens, UniProt P17509 132-218) (P17509 132-218): as the sequence (P17509 132-218 K202E) above, with E71K counted along it
Sequence of VAX1 (Homo sapiens, UniProt Q5SQQ9 86-172, K157R) (Q5SQQ9 86-172 K157R): as the sequence (Q5SQQ9 86-172) above, with K72R counted along it
Sequence of HOXC10 (Homo sapiens, UniProt Q9NYD6 254-340) (Q9NYD6 254-340): as the sequence (Q9NYD6 254-340 K271E) above, with E18K counted along it
Sequence of HOXB4 (Homo sapiens, UniProt P17483 148-234, V174I) (P17483 148-234 V174I): as the sequence (P17483 148-234) above, with V27I counted along it
Sequence of HOXB9 (Homo sapiens, UniProt P17482 171-250, R186Q) (P17482 171-250 R186Q): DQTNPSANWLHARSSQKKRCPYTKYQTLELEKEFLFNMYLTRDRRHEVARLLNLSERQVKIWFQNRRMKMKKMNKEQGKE
Sequence of HOXA4 (Homo sapiens, UniProt Q00056 201-287) (Q00056 201-287): as the sequence (Q00056 201-287 W262F) above, with F62W counted along it
Sequence of HOXA4 (Homo sapiens, UniProt Q00056 201-287, W262R) (Q00056 201-287 W262R): as the sequence (Q00056 201-287 W262F) above, with F62R counted along it

For the sequence TGTGATAA, the binding signal with HESX1 [1] was 7.98 upbm affinity estimate (log intensity, higher = more binding, comparable within an allelic series); with HESX1 [2] it was 8.21 upbm affinity estimate (log intensity, higher = more binding, comparable within an allelic series); in the test with HESX1 [3], 7.65 upbm affinity estimate (log intensity, higher = more binding, comparable within an allelic series).

In the case of TAACGATA, the binding signal was 7.67 upbm affinity estimate (log intensity, higher = more binding, comparable within an allelic series) in the test with HESX1 [1]; 7.8 upbm affinity estimate (log intensity, higher = more binding, comparable within an allelic series) with HESX1 [2]; 7.53 upbm affinity estimate (log intensity, higher = more binding, comparable within an allelic series) with HESX1 [3].

In the case of CGATATTA, the binding signal in the test with HESX1 [1] is 8.16 upbm affinity estimate (log intensity, higher = more binding, comparable within an allelic series); with HESX1 [2] it was 8.27 upbm affinity estimate (log intensity, higher = more binding, comparable within an allelic series); with HESX1 [3] it was 7.74 upbm affinity estimate (log intensity, higher = more binding, comparable within an allelic series).

As for CATTAGAG, the binding signal with HESX1 [1] is 8.32 upbm affinity estimate (log intensity, higher = more binding, comparable within an allelic series); with HESX1 [2] it was 8.46 upbm affinity estimate (log intensity, higher = more binding, comparable within an allelic series); with HESX1 [4], 6.84 upbm affinity estimate (log intensity, higher = more binding, comparable within an allelic series).

With AATAGTGT, the binding signal with HESX1 [1] was 7.52 upbm affinity estimate (log intensity, higher = more binding, comparable within an allelic series); with HESX1 [2] it was 7.75 upbm affinity estimate (log intensity, higher = more binding, comparable within an allelic series); with HESX1 [3], 7.31 upbm affinity estimate (log intensity, higher = more binding, comparable within an allelic series).

Consider CATTAATG, for which the binding signal with HOXB4 [5] is 13.4 upbm affinity estimate (log intensity, higher = more binding, comparable within an allelic series); with VENTX [6], 11.8 upbm affinity estimate (log intensity, higher = more binding, comparable within an allelic series); with HOXB9 [7], 10.3 upbm affinity estimate (log intensity, higher = more binding, comparable within an allelic series); with HOXA4 [8] it was 10.7 upbm affinity estimate (log intensity, higher = more binding, comparable within an allelic series); with HOXC9 [9], 12.8 upbm affinity estimate (log intensity, higher = more binding, comparable within an allelic series); with VENTX [10] it was 12.5 upbm affinity estimate (log intensity, higher = more binding, comparable within an allelic series). Besides, the binding signal is 12 upbm affinity estimate (log intensity, higher = more binding, comparable within an allelic series) in the test with HOXA7 [11]; 12.3 upbm affinity estimate (log intensity, higher = more binding, comparable within an allelic series) with HOXC10 [12]; 11.8 upbm affinity estimate (log intensity, higher = more binding, comparable within an allelic series) with PAX4 [13]; 11.8 upbm affinity estimate (log intensity, higher = more binding, comparable within an allelic series) with VENTX [14]; 12.2 upbm affinity estimate (log intensity, higher = more binding, comparable within an allelic series) in the test with PAX4 [15]; 10.3 upbm affinity estimate (log intensity, higher = more binding, comparable within an allelic series) in the test with HOXB6 [16]. The binding signal was 12.6 upbm affinity estimate (log intensity, higher = more binding, comparable within an allelic series) with HOXA2 [17]; 12.3 upbm affinity estimate (log intensity, higher = more binding, comparable within an allelic series) with HOXA4 [18]; 12.1 upbm affinity estimate (log intensity, higher = more binding, comparable within an allelic series) with HOXB9 [19]; 14 upbm affinity estimate (log intensity, higher = more binding, comparable within an allelic series) with HOXB4 [20]; 12.9 upbm affinity estimate (log intensity, higher = more binding, comparable within an allelic series) with HOXC9 [21]; 11.9 upbm affinity estimate (log intensity, higher = more binding, comparable within an allelic series) in the test with PAX4 [22]. Further, the binding signal with HOXC9 [23] is 12.8 upbm affinity estimate (log intensity, higher = more binding, comparable within an allelic series); in the test with HOXA2 [24], 13.4 upbm affinity estimate (log intensity, higher = more binding, comparable within an allelic series); with PAX4 [25] it was 10.5 upbm affinity estimate (log intensity, higher = more binding, comparable within an allelic series); with HOXA4 [26], 14.2 upbm affinity estimate (log intensity, higher = more binding, comparable within an allelic series); with HOXC10 [27], 12.2 upbm affinity estimate (log intensity, higher = more binding, comparable within an allelic series); with PAX4 [28], 11 upbm affinity estimate (log intensity, higher = more binding, comparable within an allelic series). In addition, the binding signal was 12.7 upbm affinity estimate (log intensity, higher = more binding, comparable within an allelic series) in the test with VAX1 [29]; 11.6 upbm affinity estimate (log intensity, higher = more binding, comparable within an allelic series) with HOXD13; 11.9 upbm affinity estimate (log intensity, higher = more binding, comparable within an allelic series) in the test with HOXB9 [30]; 11 upbm affinity estimate (log intensity, higher = more binding, comparable within an allelic series) in the test with HOXC9 [31]; 12.5 upbm affinity estimate (log intensity, higher = more binding, comparable within an allelic series) with VAX1 [32]; 10.9 upbm affinity estimate (log intensity, higher = more binding, comparable within an allelic series) with PAX4 [33]. In addition, the binding signal with HOXA2 [34] was 11.1 upbm affinity estimate (log intensity, higher = more binding, comparable within an allelic series); in the test with HOXA7 [35], 8.9 upbm affinity estimate (log intensity, higher = more binding, comparable within an allelic series); with HOXA4 [36] it was 11.7 upbm affinity estimate (log intensity, higher = more binding, comparable within an allelic series); with HOXA2 [37], 12.3 upbm affinity estimate (log intensity, higher = more binding, comparable within an allelic series); with VAX1 [38], 12.8 upbm affinity estimate (log intensity, higher = more binding, comparable within an allelic series); with HOXB6 [39] it was 12.4 upbm affinity estimate (log intensity, higher = more binding, comparable within an allelic series).
